The text below walks through data of PubChem BioAssay AID504375 (National Center for Advancing Translational Sciences (NCATS), 2011).

Hit rate of the full screen: of about 1,600 compounds, about 25 (2%) were called active. Roughly 7% stayed inconclusive and do not appear here. Calls follow the shape of the dose curve; as a rule, active = well fitted inhibition curve with a large enough effect; inconclusive = small, poorly fitted or top-dose-only effect, or effect the other way; inactive = no such curve, though single readings can be large or run the other way. What follows is part of a selection rich in actives, with near analogues and random picks from the rest. Entries that show only a call come without a potency.
Potency is read from the fitted curve at half-maximal effect.

Runt-related transcription factor 1 (Homo sapiens) + Core-binding factor subunit beta (Homo sapiens), sequence (Q01196 whole entry, looked up): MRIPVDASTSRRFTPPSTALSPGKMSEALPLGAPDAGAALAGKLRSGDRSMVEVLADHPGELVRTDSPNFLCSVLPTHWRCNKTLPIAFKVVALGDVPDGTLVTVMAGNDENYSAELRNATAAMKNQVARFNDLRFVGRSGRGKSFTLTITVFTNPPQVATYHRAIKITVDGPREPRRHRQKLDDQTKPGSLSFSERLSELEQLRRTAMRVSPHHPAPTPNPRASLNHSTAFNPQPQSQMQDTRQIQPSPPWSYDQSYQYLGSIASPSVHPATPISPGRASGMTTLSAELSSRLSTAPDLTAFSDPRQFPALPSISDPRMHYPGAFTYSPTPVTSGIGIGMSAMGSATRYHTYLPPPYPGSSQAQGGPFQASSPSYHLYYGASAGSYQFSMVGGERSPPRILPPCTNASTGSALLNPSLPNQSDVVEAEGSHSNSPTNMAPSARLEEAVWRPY
Runt-related transcription factor 1 (Homo sapiens) + Core-binding factor subunit beta (Homo sapiens), sequence (Q13951 whole entry, looked up): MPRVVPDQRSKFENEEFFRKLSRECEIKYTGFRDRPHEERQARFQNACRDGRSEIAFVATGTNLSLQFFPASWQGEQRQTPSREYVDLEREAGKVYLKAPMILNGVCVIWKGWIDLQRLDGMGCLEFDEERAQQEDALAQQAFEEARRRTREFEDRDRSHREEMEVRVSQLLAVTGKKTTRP

This test deals with Runt-related transcription factor 1 (Homo sapiens) + Core-binding factor subunit beta (Homo sapiens) (UniProt Q01196+Q13951). Briefly: qHTS Assay for Compounds Blocking the Interaction Between CBF-beta and RUNX1 for the Treatment of Acute Myeloid Leukemia: Hit Validation with Orthogonal Assay. To be noted: CBFbeta-RUNX1 binding orthogonal assay, biochemical; series mostly up to 41 µM. The source says:
NIH Chemical Genomics Center [NCGC]
NIH Molecular Libraries Probe Production centers Network [MLPCN]
Assay Submitter (PI): Paul Liu
Core Binding Factor (CBF) abnormalities are associated with 20-25% of all acute myeloid leukemias (AML), of which 5-10% are further sub classified as acute myelomonocytic leukemia with eosinophilia, also known as M4Eo in the FAB classification scheme. This subtype of leukemia is usually associated with chromosome 16 inversion (p13:q22). Chromosome 16 inversion results in formation of the fusion oncogene CBFB-MYH11, which encodes the fusion protein CBF-beta-SMMHC.
It has been hypothesized that the interference of CBF-beta and RUNX1 binding could have therapeutic implications for patients with CBF mediated leukemias. We developed a CBF-beta and RUNX1 binding assay in AlphaScreenTM format and optimized it for high throughput screening to search for inhibitors. The goal of this project is to screen MLPCN's compound collection (MLSMR) for identifying the inhibitors of the interaction between CBF-beta and RUNX1 proteins as research probes. If these probes work well in the animal models, the ultimate goal of this project is to development a new drug treatment for this disease.
This assay can not be used to assess how apparent inhibitors interfere with protein binding, and whether inhibitors specifically bind to either protein. Disruption of this protein-protein interaction, through any mechanism, is the intended target activity.
The present data set was run to confirm the activity of hits from the primary screen using an orthogonal assay technology for measuring protein-protein interaction disruption.
A TR-FRET (time resolved fluorescence resonance energy transfer) assay was performed using the same assay buffer, protein concentrations and incubation times as described previously in the AlphaScreen assay, except that terbium (Tb+) labeled anti-his-antibody and XL665 linked streptavidin were used to capture the binding signal. The Tb+ labeled anti-his-antibody captures His(6)-CBF and XL665 linked streptavidin binds to biotin-RUNX1. The binding of RUNX1 to CBFbrings Tb+ and XL665 to proximity resulting in a TR-FRET signal. Briefly, in a white 384-well plate, 10 µl/well of mixture of biotin-RUNX1 and His(6)-CBFwere incubated with 10 µl/well buffer (positive control) or 10 µl/well compounds (negative control) for 20 min followed by an addition of 10 µl/well of Tb+ labeled anti-his(6)-antibody and XL665 linked streptavidin. After 90 min of incubation in the dark, the assay plate was measured in the Envision plate reader using TR-FRET detection mode. For the 1536-well plate format, 3 µl/well mixture of biotin-RUNX1 and His(6)-CBF (30 nM per protein) was incubated with 23 nl/well compound (dissolved in 100% DMSO) or the equivalent DMSO concentration (positive control) for 30 min followed by the addition of 1 µl/well of 0.44 ng Tb+ labeled anti-his(6)-antibody and 5 nM streptavodin-XL665. After 90 min of incubation, the assay plate was measured in the Envision plate reader.
The TR-FRET assay for detecting interaction between HIV-I Tat and […] was similarly performed with the recombinant full-length HIV-I Tat CLADE B and HIV-I Tat Biotin conjugated proteins supplied by Diatheva (Fano, Italy). Briefly, the His-CBF and Biotin-RUNX1 complex at a working concentration of 83.3 nM per protein were pre-incubated in assay buffer for 10 minutes on ice. Then HIV-I Tat or unlabeled CBF were added to reach final concentrations (Supplementary Figure 4b) and incubated for 5 minutes. Finally anti-His antibody and streptavidin-XL665 at a final concentration of 2.2 ng and 5 nM, respectively, were added to the plate, which was incubated for 1 hr prior to reading on the PerkinElmer Envision plate reader.
Keywords: MLSMR, MLPCN, NIH Roadmap, qHTS, NCGC, Core binding factor, CBF, CBF-beta, Acute myeloid leukemia
In general terms: Quantitative high-throughput screening tests each substance at several concentrations.
On to `Cc1nc(C)c(-c2ccn(C(=O)NC(C)C)n2)s1`, for which the Potency entry is “inactive”. As for `Cc1n[nH]c(C)c1CCC(=O)N/N=C/c1cccs1`, the entry is “inactive”; as for `CC1CC(C)(C)NC(=S)O1` (stereo unspecified), “inactive”; as for `c1ccc(N2CCOCCOCCOCCOCC2)cc1`, “inactive”. As for `CCOC(=O)COc1nc2c(c(-c3ccco3)c1C#N)CCc1ccccc1-2`, the Potency entry is “inactive”.

For `COc1ccc(C2Sc3ccccc3N(CCN(C)C)C(=O)C2OC(C)=O)cc1` (stereo unspecified), the Potency result is “inactive”. The value for `Nc1ccc(Oc2ccccc2F)nc1` was “inactive”; that for `c1ccc2oc(-c3ccn[nH]3)cc2c1` was “inactive”. The value for `O=C(O)C1=CC(=C(c2ccc(O)c(C(=O)O)c2)c2ccc(O)c(C(=O)O)c2)C=CC1=O` was 7940 nM (active); that for `Cc1ccc(NC(=S)Nc2ccccn2)cc1C` was “inactive”. As for `CC(C)(C)c1ccc(C(=O)Nc2ccc(S(N)(=O)=O)cc2)cc1`, the entry is “inactive”.

With `Cc1[nH]c(=O)[nH]c1C(=O)CCCCC(=O)OCC(=O)Nc1ccccn1`, the Potency was 44.7 nM (active).

For the compound `Nc1c(Cl)ncnc1NCC(O)CO` (stereo unspecified), the Potency entry is “inactive”. As for `Clc1nc(Cl)nc(-c2cn(-c3ccccc3)c3ccccc23)n1`, the entry is “inactive”. The value for `Cc1cccc(NC(=S)N(CCN(C)C)C(C)c2ccccn2)c1` (stereo unspecified) was “inactive”. The value for `Cc1c2c(c(O)c3c(O)cccc13)C(=O)O[C@H]2C1C(N(C)C)C(O)=C(C(N)=O)C(=O)[C@H]1O` (stereo partly specified) was 2240 nM (active); that for `O=c1c(O)cccc2cc(O)c(O)c(O)c12` was 1260 nM (active). For `COc1ccc(C(=O)COc2ccc(C)cc2NC(C)=O)cc1`, the Potency entry was “inactive”. With `O=C1c2ccccc2C(=O)N1/N=C/c1ccc(O)c(O)c1O`, the Potency is 2820 nM (active). Regarding `Cc1nn(C)c(Sc2ccccn2)c1[N+](=O)[O-]`, the Potency result was “inactive”.

On to `Cc1ccc(Cl)cc1NC(=S)NN`, for which the Potency result was “inactive”. The value for `Cc1cc(Cl)c2cc3ccccc3cc2n1` was “inactive”; that for `CCCCCNc1nc2sc3c(c2c(=O)n1-c1cccc(Cl)c1)CCN(C)C3` was “inactive”. The value for `C/C(=N\NC(=O)Cn1nc(C)cc1C)c1ccc([N+](=O)[O-])cc1` was “inactive”; that for `C/C(=N\NC(=O)c1cc(-c2cccc([N+](=O)[O-])c2)n[nH]1)c1ccc(F)cc1` was “inactive”; that for `CN(C)C(=S)Nc1ccc(Cl)cc1` was “inactive”. The value for `CCOc1ccc(/C(C)=N/NC(=O)Cn2nc([N+](=O)[O-])cc2C)cc1` was “inactive”; that for `Cc1cc(C)c2c(N)c(-c3nnc(SCc4ccc(Cl)cc4)n3C)sc2n1` was “inactive”.

Regarding `CC(C)(C)OC(=O)N1CCCN(C(=O)Nc2cccc(Cl)c2)CC1`, the Potency entry is “inactive”. In the case of `Cc1ccccc1NC(=S)Nc1ccccn1`, the Potency entry is “inactive”. The value for `Cc1onc(-c2c(Cl)cccc2Cl)c1C(=O)c1ccc(F)cc1` was “inactive”.
